Binding signal data for one sequence are collected here from paper PMC7862700, “An all-to-all approach to the identification of sequence-specific readers for epigenetic DNA modifications on cytosine”.

Holding throughout (assay): DAPPL (digital affinity profiling via proximity ligation, sequencing); 10 mM Tris-HCl pH 7.5, 50 mM NaCl, 1 mM DTT, 4% glycerol, room temperature, 30 min; GST-TFs on glutathione beads, 16-mer random dsDNA library, 0.1% formaldehyde crosslink after washing; high values mean tight binding
The target in one assay is T1, FEV (Homo sapiens, UniProt Q99581 1-238).
T1 sequence: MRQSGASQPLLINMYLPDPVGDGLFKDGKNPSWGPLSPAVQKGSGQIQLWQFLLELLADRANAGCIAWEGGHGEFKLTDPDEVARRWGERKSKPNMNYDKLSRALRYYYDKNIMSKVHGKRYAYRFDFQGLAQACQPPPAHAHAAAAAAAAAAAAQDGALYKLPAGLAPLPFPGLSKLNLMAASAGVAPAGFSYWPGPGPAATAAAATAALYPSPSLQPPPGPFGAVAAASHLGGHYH
The note with it: protein: recombinant; tags: N-terminal GST; dsDNA, one strand shown. Summed up:
(§1)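 Binding signal is given per hexamer as its read frequency for a factor divided by its frequency in the tag-only sample. GST-fused human transcription factors were expressed in yeast, captured on glutathione beads, barcoded with DNA and pooled with that sample, then incubated with 200 nmole of a 16-mer random double-stranded DNA library in Tris/NaCl/DTT/glycerol buffer for 30 min at room temperature. The pools were then washed, crosslinked, proximity-ligated, amplified by PCR and sequenced on an Illumina NextSeq500.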

Another assay deals with ETV5 (Homo sapiens, UniProt P41161 1-510). The conditions noted are these: protein: recombinant; tags: N-terminal GST; dsDNA, one strand shown. Summed up: as §1
Chain of ETV5 (P41161 whole entry): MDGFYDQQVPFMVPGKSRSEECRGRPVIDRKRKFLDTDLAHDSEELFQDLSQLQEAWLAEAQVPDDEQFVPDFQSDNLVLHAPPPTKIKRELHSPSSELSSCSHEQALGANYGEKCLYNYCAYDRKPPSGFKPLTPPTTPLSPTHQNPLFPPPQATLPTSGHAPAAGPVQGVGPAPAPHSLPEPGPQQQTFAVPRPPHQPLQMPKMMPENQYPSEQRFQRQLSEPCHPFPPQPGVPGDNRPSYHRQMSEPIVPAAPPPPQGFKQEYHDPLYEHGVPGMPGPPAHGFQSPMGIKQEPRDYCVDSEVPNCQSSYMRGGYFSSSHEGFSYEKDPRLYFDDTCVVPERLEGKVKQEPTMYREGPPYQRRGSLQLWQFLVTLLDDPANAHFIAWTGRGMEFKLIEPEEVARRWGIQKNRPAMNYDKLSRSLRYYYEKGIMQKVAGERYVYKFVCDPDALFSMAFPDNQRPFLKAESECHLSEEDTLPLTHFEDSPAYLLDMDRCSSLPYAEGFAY
For a further assay, the target named is HSF1 (Homo sapiens, UniProt Q00613 1-529). The conditions noted are these: protein: recombinant; tags: N-terminal GST; chain copies: 3; dsDNA, one strand shown. A digest of the protocol:
as §1

The target of a further assay is T2, SPIC (Homo sapiens, UniProt Q8N5J4 1-248).
T2 sequence: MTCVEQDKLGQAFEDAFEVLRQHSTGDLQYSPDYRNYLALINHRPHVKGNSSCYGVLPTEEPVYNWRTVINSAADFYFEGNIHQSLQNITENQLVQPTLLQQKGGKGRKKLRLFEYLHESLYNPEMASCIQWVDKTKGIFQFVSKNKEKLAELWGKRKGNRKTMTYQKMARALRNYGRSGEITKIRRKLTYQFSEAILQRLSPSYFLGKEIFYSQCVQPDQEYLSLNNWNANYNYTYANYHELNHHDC
The conditions noted are these: protein: recombinant; tags: N-terminal GST; dsDNA, one strand shown. A digest of the protocol: as §1

In the next assay the target is ELF4 (Homo sapiens, UniProt Q99607 1-663). The conditions noted are these: protein: recombinant; tags: N-terminal GST; dsDNA, one strand shown. Summed up: as §1
Chain of ELF4 (Q99607 whole entry): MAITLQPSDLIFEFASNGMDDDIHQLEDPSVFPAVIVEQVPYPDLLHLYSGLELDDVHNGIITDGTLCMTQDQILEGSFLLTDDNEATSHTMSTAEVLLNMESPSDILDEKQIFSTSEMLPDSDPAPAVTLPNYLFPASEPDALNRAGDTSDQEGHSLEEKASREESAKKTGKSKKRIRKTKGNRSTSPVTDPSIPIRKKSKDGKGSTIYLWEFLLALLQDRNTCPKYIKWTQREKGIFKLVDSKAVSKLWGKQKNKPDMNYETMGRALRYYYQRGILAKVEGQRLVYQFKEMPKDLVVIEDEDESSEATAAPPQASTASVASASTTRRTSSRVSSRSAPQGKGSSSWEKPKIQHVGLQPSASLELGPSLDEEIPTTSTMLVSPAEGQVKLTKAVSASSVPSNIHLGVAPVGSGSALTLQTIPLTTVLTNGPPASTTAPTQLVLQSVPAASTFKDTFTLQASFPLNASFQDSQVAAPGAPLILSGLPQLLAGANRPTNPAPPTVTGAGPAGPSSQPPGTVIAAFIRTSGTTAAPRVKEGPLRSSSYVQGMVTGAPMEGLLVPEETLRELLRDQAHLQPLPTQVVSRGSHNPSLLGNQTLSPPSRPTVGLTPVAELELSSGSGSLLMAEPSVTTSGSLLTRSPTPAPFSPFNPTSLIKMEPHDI
In another assay the target is T3, ELK4 (Homo sapiens, UniProt P28324-2 1-405).
T3 sequence: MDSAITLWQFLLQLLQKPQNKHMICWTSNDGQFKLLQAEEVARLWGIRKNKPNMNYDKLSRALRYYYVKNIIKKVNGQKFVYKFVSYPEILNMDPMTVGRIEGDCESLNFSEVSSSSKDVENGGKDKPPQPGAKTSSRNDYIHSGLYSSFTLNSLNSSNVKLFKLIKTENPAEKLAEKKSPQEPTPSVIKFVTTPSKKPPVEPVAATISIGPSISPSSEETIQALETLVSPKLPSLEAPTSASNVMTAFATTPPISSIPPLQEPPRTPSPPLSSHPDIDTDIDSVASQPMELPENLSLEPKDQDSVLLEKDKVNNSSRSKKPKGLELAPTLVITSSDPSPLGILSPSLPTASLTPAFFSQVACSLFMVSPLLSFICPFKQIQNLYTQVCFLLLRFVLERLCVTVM
The note with it: protein: recombinant; tags: N-terminal GST; dsDNA, one strand shown. A digest of the protocol: as §1

A further assay deals with T4, ETV2 (Homo sapiens, UniProt O00321 1-342).
T4 sequence: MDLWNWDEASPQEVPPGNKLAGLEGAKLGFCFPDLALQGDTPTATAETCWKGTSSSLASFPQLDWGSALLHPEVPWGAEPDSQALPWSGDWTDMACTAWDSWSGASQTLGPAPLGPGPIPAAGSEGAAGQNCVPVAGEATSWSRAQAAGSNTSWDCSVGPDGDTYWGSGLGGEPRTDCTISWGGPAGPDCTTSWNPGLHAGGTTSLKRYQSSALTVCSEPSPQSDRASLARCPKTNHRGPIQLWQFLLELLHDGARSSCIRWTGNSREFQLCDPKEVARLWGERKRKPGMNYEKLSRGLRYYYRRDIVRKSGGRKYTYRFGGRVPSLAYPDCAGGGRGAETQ
The conditions noted are these: protein: recombinant; tags: N-terminal GST; dsDNA, one strand shown. Summed up:
as §1

The target in another assay is T5, ELF3 (Homo sapiens, UniProt P78545 1-371).
T5 sequence: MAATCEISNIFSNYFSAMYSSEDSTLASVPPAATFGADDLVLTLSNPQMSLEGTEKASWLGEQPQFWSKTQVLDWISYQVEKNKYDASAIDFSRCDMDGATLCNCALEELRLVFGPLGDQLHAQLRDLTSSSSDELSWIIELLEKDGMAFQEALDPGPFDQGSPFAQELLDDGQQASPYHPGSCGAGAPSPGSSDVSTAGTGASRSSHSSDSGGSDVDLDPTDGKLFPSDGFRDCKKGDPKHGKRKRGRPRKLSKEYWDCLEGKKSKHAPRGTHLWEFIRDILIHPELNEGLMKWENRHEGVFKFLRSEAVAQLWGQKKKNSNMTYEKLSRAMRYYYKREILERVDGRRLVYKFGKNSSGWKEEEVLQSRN
The note with it: protein: recombinant; tags: N-terminal GST; dsDNA, one strand shown. Summed up: as §1

The next assay addresses CRX (Homo sapiens, UniProt O43186 1-299). The note with it: protein: recombinant; tags: N-terminal GST; dsDNA, one strand shown. A digest of the protocol:
as §1

The target in the next assay is ETV1 (Homo sapiens, UniProt P50549 1-477). The note with it: protein: recombinant; tags: N-terminal GST; dsDNA, one strand shown. Summed up: as §1
Chain of ETV1 (P50549 whole entry): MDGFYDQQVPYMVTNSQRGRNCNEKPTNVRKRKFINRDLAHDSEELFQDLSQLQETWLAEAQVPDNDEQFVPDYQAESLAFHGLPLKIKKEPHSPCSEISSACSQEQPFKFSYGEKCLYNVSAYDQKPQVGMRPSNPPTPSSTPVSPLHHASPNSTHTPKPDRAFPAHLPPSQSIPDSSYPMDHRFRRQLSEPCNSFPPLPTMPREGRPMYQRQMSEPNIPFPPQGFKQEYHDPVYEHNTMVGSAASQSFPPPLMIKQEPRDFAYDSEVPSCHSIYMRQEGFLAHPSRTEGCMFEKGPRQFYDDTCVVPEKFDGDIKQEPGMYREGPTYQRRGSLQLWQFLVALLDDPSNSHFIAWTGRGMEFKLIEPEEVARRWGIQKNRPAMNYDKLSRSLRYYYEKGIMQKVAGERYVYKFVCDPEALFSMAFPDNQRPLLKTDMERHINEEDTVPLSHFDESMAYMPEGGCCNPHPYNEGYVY
A further assay concerns the target T6, ERF (Homo sapiens, UniProt P50548 1-548).
T6 sequence: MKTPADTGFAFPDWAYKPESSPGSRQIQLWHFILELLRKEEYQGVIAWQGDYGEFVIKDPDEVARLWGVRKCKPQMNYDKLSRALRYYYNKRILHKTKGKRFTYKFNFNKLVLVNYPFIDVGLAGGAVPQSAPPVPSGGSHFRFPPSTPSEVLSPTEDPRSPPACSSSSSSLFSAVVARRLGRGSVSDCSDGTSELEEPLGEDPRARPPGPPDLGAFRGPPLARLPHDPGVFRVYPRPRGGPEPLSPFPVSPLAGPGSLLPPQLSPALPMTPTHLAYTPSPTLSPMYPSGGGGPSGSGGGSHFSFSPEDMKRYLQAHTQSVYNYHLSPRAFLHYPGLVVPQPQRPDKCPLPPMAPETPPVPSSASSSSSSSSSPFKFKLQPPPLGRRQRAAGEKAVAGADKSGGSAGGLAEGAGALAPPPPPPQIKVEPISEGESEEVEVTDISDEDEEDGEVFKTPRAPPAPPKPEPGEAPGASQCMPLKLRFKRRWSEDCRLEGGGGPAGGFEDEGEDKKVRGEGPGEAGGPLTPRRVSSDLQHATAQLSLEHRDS
The conditions noted are these: protein: recombinant; tags: N-terminal GST; dsDNA, one strand shown. A digest of the protocol: as §1

Another assay addresses T7, ETV3L (Homo sapiens, UniProt Q6ZN32 1-361).
T7 sequence: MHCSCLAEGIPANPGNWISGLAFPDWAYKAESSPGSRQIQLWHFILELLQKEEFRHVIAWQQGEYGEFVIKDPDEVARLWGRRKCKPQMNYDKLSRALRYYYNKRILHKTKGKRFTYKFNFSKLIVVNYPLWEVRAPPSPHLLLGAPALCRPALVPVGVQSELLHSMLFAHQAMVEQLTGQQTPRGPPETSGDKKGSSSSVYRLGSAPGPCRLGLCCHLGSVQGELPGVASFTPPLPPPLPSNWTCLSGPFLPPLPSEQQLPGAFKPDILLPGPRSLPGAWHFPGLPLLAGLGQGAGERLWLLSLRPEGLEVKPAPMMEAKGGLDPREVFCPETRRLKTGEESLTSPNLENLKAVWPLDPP
The note with it: protein: recombinant; tags: N-terminal GST; dsDNA, one strand shown. Summed up: as §1

In the next assay the target is T8, ETS2 (Homo sapiens, UniProt P15036 1-469).
T8 sequence: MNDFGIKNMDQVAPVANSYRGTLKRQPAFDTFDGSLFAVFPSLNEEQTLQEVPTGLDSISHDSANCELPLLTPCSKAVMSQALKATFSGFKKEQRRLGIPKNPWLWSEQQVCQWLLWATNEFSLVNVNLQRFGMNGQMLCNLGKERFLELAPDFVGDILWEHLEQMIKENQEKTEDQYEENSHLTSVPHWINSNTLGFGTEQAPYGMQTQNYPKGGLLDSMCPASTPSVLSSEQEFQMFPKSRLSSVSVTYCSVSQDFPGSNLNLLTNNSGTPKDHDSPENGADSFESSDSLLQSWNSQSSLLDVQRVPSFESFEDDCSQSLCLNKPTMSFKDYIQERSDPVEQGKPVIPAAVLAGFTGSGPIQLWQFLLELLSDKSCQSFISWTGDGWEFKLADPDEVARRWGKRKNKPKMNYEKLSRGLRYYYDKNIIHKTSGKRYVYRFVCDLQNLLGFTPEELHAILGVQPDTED
The conditions noted are these: protein: recombinant; tags: N-terminal GST; dsDNA, one strand shown. A digest of the protocol: as §1

In the next assay the target is T9, SPDEF (Homo sapiens, UniProt O95238 1-335).
T9 sequence: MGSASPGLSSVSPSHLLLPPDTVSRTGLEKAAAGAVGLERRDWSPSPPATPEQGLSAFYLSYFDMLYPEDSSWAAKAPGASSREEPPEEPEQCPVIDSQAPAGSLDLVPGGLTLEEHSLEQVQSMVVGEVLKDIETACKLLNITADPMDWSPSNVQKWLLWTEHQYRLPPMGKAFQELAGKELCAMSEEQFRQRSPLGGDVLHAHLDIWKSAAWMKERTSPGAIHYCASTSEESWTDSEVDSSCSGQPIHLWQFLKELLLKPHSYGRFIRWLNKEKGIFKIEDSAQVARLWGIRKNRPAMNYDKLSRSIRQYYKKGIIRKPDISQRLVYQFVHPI
The conditions noted are these: protein: recombinant; tags: N-terminal GST; dsDNA, one strand shown. Summed up: as §1

For another assay, the target named is T10, ETV7 (Homo sapiens, UniProt Q9Y603 1-341).
T10 sequence: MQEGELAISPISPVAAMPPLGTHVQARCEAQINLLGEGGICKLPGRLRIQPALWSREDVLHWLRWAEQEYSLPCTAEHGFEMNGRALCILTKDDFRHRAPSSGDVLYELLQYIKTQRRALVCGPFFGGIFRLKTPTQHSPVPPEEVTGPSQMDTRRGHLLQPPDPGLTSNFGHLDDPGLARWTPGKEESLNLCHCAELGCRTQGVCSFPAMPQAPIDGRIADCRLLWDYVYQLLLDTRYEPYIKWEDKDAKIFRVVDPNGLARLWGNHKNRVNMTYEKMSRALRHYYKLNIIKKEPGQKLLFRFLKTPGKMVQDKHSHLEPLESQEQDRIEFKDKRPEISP
The note with it: protein: recombinant; tags: N-terminal GST; dsDNA, one strand shown. A digest of the protocol: as §1

The target in a further assay is T11, ELF5 (Homo sapiens, UniProt Q9UKW6-2 1-255).
T11 sequence: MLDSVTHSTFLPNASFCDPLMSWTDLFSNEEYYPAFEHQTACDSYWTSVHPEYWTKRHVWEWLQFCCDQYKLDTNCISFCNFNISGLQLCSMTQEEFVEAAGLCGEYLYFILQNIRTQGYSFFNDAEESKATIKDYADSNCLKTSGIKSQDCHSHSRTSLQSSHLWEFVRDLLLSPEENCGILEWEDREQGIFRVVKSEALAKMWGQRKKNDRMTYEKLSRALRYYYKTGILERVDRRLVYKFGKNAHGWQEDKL
The note with it: protein: recombinant; tags: N-terminal GST; dsDNA, one strand shown. Summed up:
as §1

For the next assay, the target named is T12, ETV3 (Homo sapiens, UniProt P41162-2 1-143).
T12 sequence: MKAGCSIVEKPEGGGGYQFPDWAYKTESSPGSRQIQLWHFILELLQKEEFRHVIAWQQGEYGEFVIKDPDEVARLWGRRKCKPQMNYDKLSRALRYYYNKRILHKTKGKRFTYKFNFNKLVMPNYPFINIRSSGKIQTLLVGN
The conditions noted are these: protein: recombinant; tags: N-terminal GST; dsDNA, one strand shown. Summed up: as §1

For a further assay, the target named is ETV6 (Homo sapiens, UniProt P41212 1-452). The note with it: protein: recombinant; tags: N-terminal GST; dsDNA, one strand shown. Summed up:
as §1

Chain of HSF1 (Q00613 whole entry): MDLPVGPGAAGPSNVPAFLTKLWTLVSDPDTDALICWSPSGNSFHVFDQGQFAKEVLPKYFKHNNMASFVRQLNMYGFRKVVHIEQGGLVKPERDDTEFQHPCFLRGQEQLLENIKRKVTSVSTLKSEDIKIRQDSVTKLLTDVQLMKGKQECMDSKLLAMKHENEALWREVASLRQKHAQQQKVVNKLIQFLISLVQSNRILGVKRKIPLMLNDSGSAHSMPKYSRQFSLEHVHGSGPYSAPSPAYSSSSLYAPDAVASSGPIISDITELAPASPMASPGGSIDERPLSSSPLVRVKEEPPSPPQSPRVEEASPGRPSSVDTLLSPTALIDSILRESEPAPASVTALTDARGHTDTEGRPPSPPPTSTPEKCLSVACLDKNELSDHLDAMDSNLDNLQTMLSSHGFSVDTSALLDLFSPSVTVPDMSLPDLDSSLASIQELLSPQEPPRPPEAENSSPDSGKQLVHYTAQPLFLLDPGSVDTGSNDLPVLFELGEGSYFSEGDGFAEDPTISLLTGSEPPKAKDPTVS
Chain of ETV6 (P41212 whole entry): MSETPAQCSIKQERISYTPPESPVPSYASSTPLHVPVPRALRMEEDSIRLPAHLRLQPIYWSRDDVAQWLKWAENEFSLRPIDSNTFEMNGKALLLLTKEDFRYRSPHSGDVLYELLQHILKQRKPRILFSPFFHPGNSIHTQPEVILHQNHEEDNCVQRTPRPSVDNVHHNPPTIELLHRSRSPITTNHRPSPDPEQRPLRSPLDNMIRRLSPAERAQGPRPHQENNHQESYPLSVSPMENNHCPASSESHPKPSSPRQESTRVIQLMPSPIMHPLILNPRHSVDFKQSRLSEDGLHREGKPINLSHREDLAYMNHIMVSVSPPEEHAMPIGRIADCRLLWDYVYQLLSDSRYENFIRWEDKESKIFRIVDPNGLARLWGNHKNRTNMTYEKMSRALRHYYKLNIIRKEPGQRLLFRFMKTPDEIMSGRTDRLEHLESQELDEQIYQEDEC
Chain of CRX (O43186 whole entry): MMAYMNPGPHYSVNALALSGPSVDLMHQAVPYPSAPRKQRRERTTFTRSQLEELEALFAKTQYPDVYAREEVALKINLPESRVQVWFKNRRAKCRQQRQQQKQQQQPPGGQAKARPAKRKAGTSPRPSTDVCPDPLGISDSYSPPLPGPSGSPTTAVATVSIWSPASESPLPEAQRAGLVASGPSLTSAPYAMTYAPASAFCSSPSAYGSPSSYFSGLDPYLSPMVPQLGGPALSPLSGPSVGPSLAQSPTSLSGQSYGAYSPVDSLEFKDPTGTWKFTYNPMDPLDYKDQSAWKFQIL

With TTTCAT, the binding signal in the assay with FEV was 1.12 fold enrichment (6-mer frequency, TF over GST control); with ETV5, 1.09 fold enrichment (6-mer frequency, TF over GST control); in the assay with HSF1 it was 1.13 fold enrichment (6-mer frequency, TF over GST control); with SPIC, 1.11 fold enrichment (6-mer frequency, TF over GST control); with ELF4 it was 1.2 fold enrichment (6-mer frequency, TF over GST control); in the assay with ELK4 it was 1.19 fold enrichment (6-mer frequency, TF over GST control). Also, the binding signal with ETV2 was 1.1 fold enrichment (6-mer frequency, TF over GST control); with ELF3 it was 1.11 fold enrichment (6-mer frequency, TF over GST control); with CRX, 1.18 fold enrichment (6-mer frequency, TF over GST control); with ETV1, 1.16 fold enrichment (6-mer frequency, TF over GST control); in the assay with ERF, 1.25 fold enrichment (6-mer frequency, TF over GST control); with ETV3L, 1.15 fold enrichment (6-mer frequency, TF over GST control). Further, the binding signal was 1.17 fold enrichment (6-mer frequency, TF over GST control) in the assay with ETS2; 1.2 fold enrichment (6-mer frequency, TF over GST control) in the assay with SPDEF; 1.2 fold enrichment (6-mer frequency, TF over GST control) with ETV7; 1.23 fold enrichment (6-mer frequency, TF over GST control) with ELF5; 1.22 fold enrichment (6-mer frequency, TF over GST control) with ETV3; 1.13 fold enrichment (6-mer frequency, TF over GST control) with ETV6.
